According to the supplement of paper PMC10849652:
Of roughly 8,800 targets only a part is listed; those with a hit were picked by preference. About 0.5% of all pairs of compound and target were hits.

Key:
Test in all cases: log2 fold change, soluble protein after heating vs DMSO (PISA); higher = thermal stabilisation; K562 lysate, 10 uM; active = over 0.2 and 3.5 SD of the protein, either way, in both replicates (recomputed)
[1] = compound: CCCS(=O)(=O)Nc1ccc(F)c(C(=O)c2c[nH]c3ncc(-c4ccc(Cl)cc4)cc23)c1F [vemurafenib]
Outline: (§1)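 Thermal stability, expressed as log-two fold change relative to solvent controls, is given from duplicates. Crude K562 extract in PBS pH 7.4 with 1 mM MgCl2, at 1 mg/mL protein, was treated with 10 μM compound for 30 min and heated in aliquots for 3 min across 48°C-58°C. After pooling, adjustment to 0.5% NP-40 at 4°C and centrifugation at 21,000xg for 90 min, supernatant protein was measured by TMTpro 16plex LC-MS/MS with channel sums equalised.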

[2] = compound: CCCS(=O)(=O)Nc1ccc(F)c(C(=O)c2c[nH]c3ncc(Cl)cc23)c1F
Outline: as §1

[3] = compound: CCN(CCCOc1ccc2c(Nc3cc(CC(=O)Nc4cccc(F)c4)[nH]n3)ncnc2c1)CCOP(=O)(O)O [barasertib]
Outline: as §1

[4] = compound: CC[C@@H]1C(=O)N(C)c2cnc(Nc3ccc(C(=O)NC4CCN(C)CC4)cc3OC)nc2N1C1CCCC1
Outline: as §1

[5] = compound: CC[C@@H]1C(=O)N(C)c2cnc(Nc3ccc(C(=O)N[C@H]4CC[C@H](N5CCN(CC6CC6)CC5)CC4)cc3OC)nc2N1C(C)C [volasertib]
Outline: as §1

[6] = compound: CCn1c(C(=O)N(C2CC2)C2CC2)cc2c3c(ncn3C)c(Nc3cc(C)n(C)n3)nc21
Outline: as §1

[7] = compound: CCn1cc(-c2ccnc3[nH]c(-c4cccc(CN(C)C)c4)cc23)c(-c2ccc(NC(=O)N(C)C)cc2)n1
Outline: as §1

[8] = compound: CN1CCC(CNc2ccc3ncc(-c4cccc(OC(F)(F)F)c4)n3n2)CC1
Outline: as §1

[9] = compound: CN1CCN(CCOc2cc(OC3CCOCC3)c3c(Nc4c(Cl)ccc5c4OCO5)ncnc3c2)CC1 [saracatinib]
Outline: as §1

[10] = compound: CN1CCN(c2nc(C3=C(c4c[nH]c5ccccc45)C(=O)NC3=O)c3ccccc3n2)CC1 [sotrastaurin]
Outline: as §1

[11] = compound: CN1CC[C@H](c2c(O)cc(O)c3c(=O)cc(-c4ccccc4Cl)oc23)[C@H](O)C1 [alvocidib]
Outline: as §1

[12] = compound: CN1CCc2c(c3ccccc3n2Cc2ccc(C(=O)NO)cc2)C1 [Tubastatin A]
Outline: as §1

[13] = compound: CNC(=O)C1=CC=CC=C1NC2=NC(=NC=C2Cl)NC3=C(C=C(C=C3)N4CCOCC4)OC
Outline: as §1

[14] = compound: CNC(=O)c1ccc(Nc2ncc(C(F)(F)F)c(NCc3nccnc3N(C)S(C)(=O)=O)n2)cc1 [defactinib]
Outline: as §1

[15] = compound: CNc1nc(-c2ccc3c(N)n[nH]c3c2)cc(N2C[C@@H](C(=O)NC3CCCCC3)CC[C@H]2C)n1
Outline: as §1

[16] = compound: COC(=O)N[C@@H](C)CNc1nccc(-c2cn(C(C)C)nc2-c2cc(Cl)cc(NS(C)(=O)=O)c2F)n1 [encorafenib]
Outline: as §1

[17] = compound: COC(=O)[C@H](CCSC)NC(=O)C1=C(C=C(C=C1)NC[C@H](CS)N)C2=CC=CC=C2
Outline: as §1

[18] = compound: COc1cc(Nc2ncc3c(n2)-c2ccc(Cl)cc2C(c2c(F)cccc2OC)=NC3)ccc1C(=O)O [alisertib]
Outline: as §1

[19] = compound: COc1cc2nc(-c3cc(F)ccc3O)nc(N[C@@H]3CNC[C@H]3C(C)(C)O)c2cc1OC
Outline: as §1

[20] = compound: COc1cc2ncnc(Nc3ccc(F)c(Cl)c3)c2cc1OCCCN1CCOCC1 [gefitinib]
Outline: as §1

Measured: log2 fold change

HDGFL2 isoform 2 (UniProt Q7Z4V5)
Chain of UniProt Q7Z4V5 (Q7Z4V5 whole entry, looked up): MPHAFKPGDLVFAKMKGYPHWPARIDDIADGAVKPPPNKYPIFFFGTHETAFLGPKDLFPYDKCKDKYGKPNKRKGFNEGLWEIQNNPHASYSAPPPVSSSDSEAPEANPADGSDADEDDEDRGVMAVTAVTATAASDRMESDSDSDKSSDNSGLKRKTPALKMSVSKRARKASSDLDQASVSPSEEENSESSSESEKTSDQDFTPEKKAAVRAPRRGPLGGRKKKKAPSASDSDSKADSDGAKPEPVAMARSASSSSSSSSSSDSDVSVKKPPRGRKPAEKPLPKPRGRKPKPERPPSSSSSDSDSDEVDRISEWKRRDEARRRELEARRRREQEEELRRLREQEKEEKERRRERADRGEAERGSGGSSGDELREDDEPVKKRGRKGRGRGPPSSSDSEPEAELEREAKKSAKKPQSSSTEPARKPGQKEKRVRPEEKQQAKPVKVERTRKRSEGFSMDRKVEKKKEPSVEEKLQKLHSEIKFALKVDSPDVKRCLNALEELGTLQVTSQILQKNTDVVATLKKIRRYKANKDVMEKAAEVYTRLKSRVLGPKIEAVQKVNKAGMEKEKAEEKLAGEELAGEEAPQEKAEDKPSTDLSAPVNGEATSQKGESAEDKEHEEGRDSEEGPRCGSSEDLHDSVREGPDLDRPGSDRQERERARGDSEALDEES
active: [7] -0.417
inactive: [1] 0.016 | [2] -0.003 | [3] -0.01 | [4] 0.064 | [5] 0.052 | [6] -0.066 | [8] 0.196 | [9] -0.015 | [10] 0.038 | [11] -0.155 | [12] 0.011 | [13] 0.013 | [14] -0.008 | [15] 0.016 | [16] -0.004 | [17] -0.065 | [18] -0.029 | [19] 0 | [20] 0.03

HNRNPLL (UniProt Q8WVV9)
inactive: [1] 0.004 | [2] 0.046 | [3] 0.018 | [4] 0.008 | [5] -0.027 | [6] -0.004 | [7] -0.006 | [8] -0.013 | [9] -0.001 | [10] 0.034 | [11] 0.015 | [12] -0.164 | [13] 0.021 | [14] 0.035 | [15] -0.016 | [16] 0.082 | [17] -0.07 | [18] -0.016 | [19] 0.011 | [20] -0.052

HNRNPDL (UniProt O14979)
Chain of UniProt O14979 (O14979 whole entry, looked up): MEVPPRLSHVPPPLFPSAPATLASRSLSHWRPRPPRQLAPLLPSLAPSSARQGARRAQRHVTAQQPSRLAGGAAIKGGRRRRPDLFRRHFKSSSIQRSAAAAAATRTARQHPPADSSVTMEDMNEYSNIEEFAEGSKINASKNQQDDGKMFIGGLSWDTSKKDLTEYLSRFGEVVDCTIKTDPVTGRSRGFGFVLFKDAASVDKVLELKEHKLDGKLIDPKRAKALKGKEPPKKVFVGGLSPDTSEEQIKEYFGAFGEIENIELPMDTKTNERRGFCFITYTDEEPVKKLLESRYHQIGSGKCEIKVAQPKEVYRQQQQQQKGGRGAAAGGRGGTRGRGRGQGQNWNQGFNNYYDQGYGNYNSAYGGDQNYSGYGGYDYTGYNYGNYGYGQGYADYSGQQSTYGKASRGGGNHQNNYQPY
inactive: [1] -0.039 | [2] 0.026 | [3] -0.03 | [4] 0.008 | [5] -0.002 | [6] 0.003 | [7] 0.043 | [8] 0.018 | [9] -0.036 | [10] -0.098 | [11] 0.01 | [12] -0.017 | [13] 0.018 | [14] -0.006 | [15] -0.002 | [16] -0.028 | [17] -0.017 | [18] 0.04 | [19] -0.005 | [20] -0.029

IMMT (UniProt C9J406)
inactive: [1] -0.018 | [2] -0.036 | [3] -0.105 | [4] 0.098 | [5] -0.015 | [6] 0.018 | [7] -0.464 | [8] -0.037 | [9] 0.074 | [10] 0.02 | [11] -0.027 | [12] -0.076 | [13] -0.162 | [14] 0.075 | [15] 0.008 | [16] -0.085 | [17] -0.166 | [18] -0.031 | [19] -0.073 | [20] -0.052

INTS8 (UniProt Q75QN2)
Chain of UniProt Q75QN2 (Q75QN2 whole entry, looked up): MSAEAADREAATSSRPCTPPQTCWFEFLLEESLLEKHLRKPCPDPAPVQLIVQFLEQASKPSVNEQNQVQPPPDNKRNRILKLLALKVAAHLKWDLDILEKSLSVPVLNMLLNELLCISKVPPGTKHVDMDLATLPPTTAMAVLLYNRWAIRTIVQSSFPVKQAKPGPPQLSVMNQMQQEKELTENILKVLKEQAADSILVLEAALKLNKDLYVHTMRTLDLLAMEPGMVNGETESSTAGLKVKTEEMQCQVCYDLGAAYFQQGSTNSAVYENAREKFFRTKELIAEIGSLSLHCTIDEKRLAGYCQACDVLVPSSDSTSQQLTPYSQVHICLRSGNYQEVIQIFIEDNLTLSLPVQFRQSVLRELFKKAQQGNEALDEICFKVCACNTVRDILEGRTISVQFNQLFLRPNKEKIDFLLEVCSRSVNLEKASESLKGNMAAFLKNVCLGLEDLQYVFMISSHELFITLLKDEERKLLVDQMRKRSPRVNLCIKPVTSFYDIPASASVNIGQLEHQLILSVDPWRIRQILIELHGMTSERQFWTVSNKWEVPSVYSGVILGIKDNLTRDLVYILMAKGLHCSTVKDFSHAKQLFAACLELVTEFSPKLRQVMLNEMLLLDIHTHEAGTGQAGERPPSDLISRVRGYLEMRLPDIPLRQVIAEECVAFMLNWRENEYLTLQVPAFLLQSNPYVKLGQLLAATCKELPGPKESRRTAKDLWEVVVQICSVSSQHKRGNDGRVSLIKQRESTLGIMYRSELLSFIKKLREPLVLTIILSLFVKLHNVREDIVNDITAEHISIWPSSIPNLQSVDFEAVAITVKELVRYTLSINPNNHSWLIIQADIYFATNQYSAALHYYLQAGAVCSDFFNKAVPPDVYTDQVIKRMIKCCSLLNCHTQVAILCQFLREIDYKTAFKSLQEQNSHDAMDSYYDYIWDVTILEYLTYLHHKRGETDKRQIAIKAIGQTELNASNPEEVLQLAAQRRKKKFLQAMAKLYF
inactive: [1] 0.016 | [2] 0.02 | [3] -0.131 | [4] -0.024 | [5] -0.061 | [6] 0.041 | [7] -0.075 | [8] 0.037 | [9] 0.09 | [10] 0.084 | [11] -0.011 | [12] -0.013 | [13] 0.083 | [14] 0.084 | [15] 0.011 | [16] 0.098 | [17] -0.111 | [18] -0.008 | [19] -0.033 | [20] -0.04

KDM5B isoform 2 (UniProt Q9UGL1)
Chain of UniProt Q9UGL1 (Q9UGL1 whole entry, looked up): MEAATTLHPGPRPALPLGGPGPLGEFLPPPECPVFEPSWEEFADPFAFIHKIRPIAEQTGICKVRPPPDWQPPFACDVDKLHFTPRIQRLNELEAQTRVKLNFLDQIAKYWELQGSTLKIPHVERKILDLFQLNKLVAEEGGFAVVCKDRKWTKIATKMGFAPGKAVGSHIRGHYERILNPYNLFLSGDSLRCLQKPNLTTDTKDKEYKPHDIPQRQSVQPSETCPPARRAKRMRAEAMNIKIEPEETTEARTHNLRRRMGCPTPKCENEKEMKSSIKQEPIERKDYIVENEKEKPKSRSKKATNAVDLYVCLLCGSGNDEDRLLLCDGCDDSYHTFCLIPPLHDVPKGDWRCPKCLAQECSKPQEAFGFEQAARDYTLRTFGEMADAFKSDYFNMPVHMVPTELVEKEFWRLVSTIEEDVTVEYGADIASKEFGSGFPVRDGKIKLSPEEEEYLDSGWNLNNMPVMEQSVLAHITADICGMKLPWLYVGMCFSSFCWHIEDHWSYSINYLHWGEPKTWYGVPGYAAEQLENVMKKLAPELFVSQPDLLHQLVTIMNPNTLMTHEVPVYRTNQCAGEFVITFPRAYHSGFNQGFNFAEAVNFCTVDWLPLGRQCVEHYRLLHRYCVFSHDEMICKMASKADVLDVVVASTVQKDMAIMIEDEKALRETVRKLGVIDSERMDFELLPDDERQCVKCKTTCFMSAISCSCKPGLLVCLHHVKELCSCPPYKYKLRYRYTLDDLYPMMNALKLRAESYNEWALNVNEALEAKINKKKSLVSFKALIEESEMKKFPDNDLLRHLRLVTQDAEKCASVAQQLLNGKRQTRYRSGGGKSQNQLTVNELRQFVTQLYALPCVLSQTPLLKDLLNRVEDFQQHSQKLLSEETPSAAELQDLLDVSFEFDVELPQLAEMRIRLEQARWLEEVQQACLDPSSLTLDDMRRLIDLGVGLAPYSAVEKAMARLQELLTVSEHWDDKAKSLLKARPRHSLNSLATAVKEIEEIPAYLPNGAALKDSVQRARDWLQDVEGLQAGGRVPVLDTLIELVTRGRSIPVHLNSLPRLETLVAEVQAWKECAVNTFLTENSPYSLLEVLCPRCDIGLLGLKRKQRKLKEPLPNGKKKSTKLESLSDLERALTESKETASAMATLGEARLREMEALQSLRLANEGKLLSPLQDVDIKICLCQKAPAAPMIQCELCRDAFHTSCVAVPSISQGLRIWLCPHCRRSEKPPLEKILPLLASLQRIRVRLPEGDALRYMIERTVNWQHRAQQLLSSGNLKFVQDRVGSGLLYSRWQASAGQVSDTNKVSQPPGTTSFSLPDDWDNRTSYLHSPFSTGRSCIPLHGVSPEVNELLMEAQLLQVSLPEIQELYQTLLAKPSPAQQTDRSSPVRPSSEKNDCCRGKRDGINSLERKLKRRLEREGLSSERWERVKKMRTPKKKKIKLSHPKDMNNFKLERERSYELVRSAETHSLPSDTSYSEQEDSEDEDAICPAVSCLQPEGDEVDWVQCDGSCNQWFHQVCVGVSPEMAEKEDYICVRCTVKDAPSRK
inactive: [1] 0.043 | [2] 0.073 | [3] 0.039 | [4] 0.138 | [5] 0.071 | [6] -0.059 | [7] -0.107 | [8] -0.034 | [9] -0.113 | [10] -0.136 | [11] -0.048 | [12] 0.021 | [13] -0.007 | [14] 0.08 | [15] 0.307 | [16] -0.094 | [17] 0.075 | [19] 0.014

KDM6A (UniProt O15550)
Chain of UniProt O15550 (O15550 whole entry, looked up): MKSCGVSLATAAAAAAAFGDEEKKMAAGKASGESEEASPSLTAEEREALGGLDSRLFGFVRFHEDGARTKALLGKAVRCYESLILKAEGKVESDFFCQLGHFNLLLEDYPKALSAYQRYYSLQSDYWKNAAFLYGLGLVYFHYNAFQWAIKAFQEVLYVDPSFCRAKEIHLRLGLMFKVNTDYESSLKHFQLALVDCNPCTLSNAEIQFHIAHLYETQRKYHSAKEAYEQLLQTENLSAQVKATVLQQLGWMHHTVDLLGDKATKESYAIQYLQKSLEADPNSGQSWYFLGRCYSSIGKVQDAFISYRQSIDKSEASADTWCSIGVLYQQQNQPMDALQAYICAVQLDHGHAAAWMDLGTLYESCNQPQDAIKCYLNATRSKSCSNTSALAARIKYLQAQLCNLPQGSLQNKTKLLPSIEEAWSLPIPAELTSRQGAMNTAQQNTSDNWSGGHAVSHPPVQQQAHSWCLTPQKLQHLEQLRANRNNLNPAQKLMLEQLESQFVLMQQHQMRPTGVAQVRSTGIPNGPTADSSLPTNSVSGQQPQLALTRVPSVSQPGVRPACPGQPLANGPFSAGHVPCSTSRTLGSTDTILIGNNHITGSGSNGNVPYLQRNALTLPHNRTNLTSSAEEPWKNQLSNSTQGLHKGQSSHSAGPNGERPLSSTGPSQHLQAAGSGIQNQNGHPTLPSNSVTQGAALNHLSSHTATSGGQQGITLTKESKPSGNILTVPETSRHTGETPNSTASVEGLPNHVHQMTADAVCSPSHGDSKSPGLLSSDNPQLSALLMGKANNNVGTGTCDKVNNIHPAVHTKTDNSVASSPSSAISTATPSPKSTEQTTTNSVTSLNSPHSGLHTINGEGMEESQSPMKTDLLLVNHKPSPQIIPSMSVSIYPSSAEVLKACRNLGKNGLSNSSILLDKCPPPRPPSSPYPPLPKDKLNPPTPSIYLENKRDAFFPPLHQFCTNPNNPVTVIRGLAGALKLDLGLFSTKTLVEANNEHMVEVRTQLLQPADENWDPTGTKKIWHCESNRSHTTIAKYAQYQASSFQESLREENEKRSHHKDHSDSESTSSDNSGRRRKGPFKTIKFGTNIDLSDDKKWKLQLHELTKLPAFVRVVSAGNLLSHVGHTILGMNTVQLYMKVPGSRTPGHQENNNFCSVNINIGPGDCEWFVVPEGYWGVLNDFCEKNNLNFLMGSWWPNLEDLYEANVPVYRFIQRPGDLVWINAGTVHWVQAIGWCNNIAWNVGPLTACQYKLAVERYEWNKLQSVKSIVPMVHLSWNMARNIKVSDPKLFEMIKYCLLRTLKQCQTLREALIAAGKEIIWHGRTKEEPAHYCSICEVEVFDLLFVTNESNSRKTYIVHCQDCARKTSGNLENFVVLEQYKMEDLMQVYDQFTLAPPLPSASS
inactive: [1] -0.045 | [2] 0.006 | [3] 0.017 | [4] 0.035 | [5] -0.036 | [6] -0.017 | [7] 0.089 | [8] 0.067 | [9] 0.029 | [10] -0.01 | [11] -0.057 | [12] -0.057 | [13] 0.041 | [14] -0.048 | [15] 0.006 | [16] 0.054 | [17] 0.018 | [18] -0.025 | [19] -0.005 | [20] -0.011

HAUS4 (UniProt Q9H6D7)
inactive: [1] 0.007 | [2] 0.044 | [3] 0.107 | [4] -0.047 | [5] -0.039 | [6] 0.015 | [7] -0.045 | [8] -0.04 | [9] 0.022 | [10] 0.02 | [11] 0.007 | [12] -0.116 | [13] 0.007 | [14] 0.014 | [15] -0.005 | [16] 0.002 | [17] 0.012 | [18] 0.008 | [19] -0.017 | [20] -0.022

GTF2A1 (UniProt P52655)
inactive: [1] -0.028 | [2] 0.01 | [3] 0.018 | [4] 0.042 | [5] 0.035 | [6] 0.015 | [7] 0.033 | [8] -0.042 | [9] -0.004 | [10] 0.024 | [11] 0.165 | [12] 0.006 | [13] -0.047 | [14] 0.033 | [15] 0.048 | [16] -0.005 | [17] -0.026 | [18] -0.029 | [19] -0.024 | [20] 0.008
